Reference: PubChem BioAssay AID743415 (Broad Institute, 2014)
Entries with a potency or affinity are not part of this list. Activity calls are given as the source filed them.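 The calls were made as follows: active = compounds lowering Shn3 expression whose fitted half-maximal concentration is at most twice the top valid dose; inconclusive = flat partial decrease or an invalid curve fit; inactive = the rest.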

Assay: Shn3 transcript knock-down in Clone20 cells – cell-based, qPCR, cherry-pick, dose response (AID 743415)

| Compound | outcome |
| --- | --- |
| COC(=O)C1=C(c2ccc(OCc3ccccc3)cc2)C[C@@H]2CC[C@H]1N2C(=O)NCCCCc1ccccc1 | inactive |
| O=c1[nH]c2ccccc2n1C1CCN(C(CCc2ccccc2)c2nnnn2Cc2ccccc2)CC1 (configuration not stated) | inactive |
